Measured values taken from PubChem BioAssay (EPA / NIEHS).
The source made the active and inactive calls. How the source made its calls: active means hit-call score of the fitted dose curve at least 0.9, where 1 is the maximum; inactive means score below 0.9.

What follows are compounds tested on TIMP metallopeptidase inhibitor 1 (TIMP1), TIMP1 (gene 7076) (assay: BSK_hDFCGF_TIMP1: BioMAP Diversity Plus: hDFCGF Assay for TIMP metallopeptidase inhibitor 1 (TIMP1) Biomarker Activity (AID 2283062)). Settings: primary human foreskin fibroblasts; actives raise or lower the signal.
In short: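 TIMP-1 measured by ELISA 24 h after chemical dosing of primary human skin fibroblasts, with gain or loss fitted relative to DMSO. Parallel SRB staining (560 nm) monitored overt cytotoxicity.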
For `O=C1C(Cl)=C(Cl)C(=O)C(Cl)=C1Cl`, the AC50 was 12.5 µM (active).
For `N#CCCCCC#N`, the outcome was “inactive”.
With `CC(C)(c1cc(Cl)c(O)c(Cl)c1)c1cc(Cl)c(O)c(Cl)c1` the AC50 was 11 µM (active).
`COCC(=O)N(c1c(C)cccc1C)N1CCOC1=O` was tested, and the outcome was “inactive”.
`CC(C)CCCCCCCOP(=O)(Oc1ccccc1)Oc1ccccc1` was tested, and the AC50 was 12.8 µM (active).
`C=CCN(CC=C)C(=O)C(Cl)Cl` was tested, and the outcome was “inactive”.
In the case of `c1ccc(Nc2ccc3ccccc3c2)cc1`, the AC50 is reported as 31.5 µM (active).
In the case of `Cc1ccc(OP(=O)(Oc2ccc(C)cc2)Oc2ccc(C)cc2)cc1` (tested in a mixture with another compound), the outcome is reported as “inactive”.
For `O=S(=O)(c1ccccc1)c1ccccc1`, the outcome was “inactive”.
With `CC(=O)/C=C/c1ccccc1` the outcome was “inactive”.

What follows are compounds tested on Monokine induced gamma interferon (MIG), CXCL9 (gene 4283) (assay: BSK_hDFCGF_MIG: BioMAP Diversity Plus: hDFCGF Assay for Monokine induced gamma interferon (MIG) Biomarker Activity (AID 2283063)). Settings: primary human foreskin fibroblasts; actives raise or lower the signal.
In short: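 Human primary foreskin fibroblasts in the hDFCGF system, exposed to test chemical for 24 h; MIG measured by ELISA. Bidirectional curve fitting against DMSO negative control as activity baseline.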
`O=C1C(Cl)=C(Cl)C(=O)C(Cl)=C1Cl` was tested, and the AC50 was 31.4 µM (active).
For `N#CCCCCC#N`, the outcome was “inactive”.
For `CC(C)(c1cc(Cl)c(O)c(Cl)c1)c1cc(Cl)c(O)c(Cl)c1`, the AC50 was 14.8 µM (active).
With `COCC(=O)N(c1c(C)cccc1C)N1CCOC1=O` the outcome was “inactive”.
For `CC(C)CCCCCCCOP(=O)(Oc1ccccc1)Oc1ccccc1`, the AC50 was 11 µM (active).
For `C=CCN(CC=C)C(=O)C(Cl)Cl`, the outcome was “inactive”.
`c1ccc(Nc2ccc3ccccc3c2)cc1` was tested, and the outcome was “inactive”.
In the case of `Cc1ccc(OP(=O)(Oc2ccc(C)cc2)Oc2ccc(C)cc2)cc1` (tested in a mixture with another compound), the outcome is reported as “inactive”.
In the case of `O=S(=O)(c1ccccc1)c1ccccc1`, the outcome is reported as “inactive”.
With `CC(=O)/C=C/c1ccccc1` the outcome was “inactive”.

The compounds below were run on Matrix Metallopeptidase 1 (MMP1), MMP1 (gene 4312) (assay: BSK_hDFCGF_MMP1: BioMAP Diversity Plus: hDFCGF Assay for Matrix Metallopeptidase 1 (MMP1) Biomarker Activity (AID 2283064)). Settings: primary human foreskin fibroblasts; actives raise or lower the signal.
In short: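 ELISA read-out of MMP1 from human foreskin fibroblasts (primary skin cells), 24 h post-dose. Gain or loss of signal was fitted bidirectionally versus DMSO negative control; cytotoxicity was checked by SRB in parallel cultures.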
In the case of `O=C1C(Cl)=C(Cl)C(=O)C(Cl)=C1Cl`, the AC50 is reported as 26.8 µM (active).
`N#CCCCCC#N` was tested, and the outcome was “inactive”.
In the case of `CC(C)(c1cc(Cl)c(O)c(Cl)c1)c1cc(Cl)c(O)c(Cl)c1`, the AC50 is reported as 11.1 µM (active).
In the case of `COCC(=O)N(c1c(C)cccc1C)N1CCOC1=O`, the outcome is reported as “inactive”.
For `CC(C)CCCCCCCOP(=O)(Oc1ccccc1)Oc1ccccc1`, the AC50 was 20 µM (active).
For `C=CCN(CC=C)C(=O)C(Cl)Cl`, the outcome was “inactive”.
With `c1ccc(Nc2ccc3ccccc3c2)cc1` the AC50 was 33.3 µM (active).
In the case of `Cc1ccc(OP(=O)(Oc2ccc(C)cc2)Oc2ccc(C)cc2)cc1` (tested in a mixture with another compound), the outcome is reported as “inactive”.
For `O=S(=O)(c1ccccc1)c1ccccc1`, the outcome was “inactive”.
With `CC(=O)/C=C/c1ccccc1` the outcome was “inactive”.

The compounds below were run on Vascular cell adhesion molecule 1 (VCAM1), VCAM1 (gene 7412) (assay: BSK_hDFCGF_VCAM1: BioMAP Diversity Plus: hDFCGF Assay for Vascular cell adhesion molecule 1 (VCAM1) Biomarker Activity (AID 2283065;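 on AC50: VCAM-1 protein level quantified by ELISA after 24 h chemical exposure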)). Settings: primary human foreskin fibroblasts; actives raise or lower the signal.
In short: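 ELISA readout of VCAM-1 on human dermal fibroblast primary cultures, 24 h after chemical exposure. Gain or loss of signal fitted in both directions against DMSO baseline.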
`O=C1C(Cl)=C(Cl)C(=O)C(Cl)=C1Cl` was tested, and the AC50 was 11.1 µM (active).
`N#CCCCCC#N` was tested, and the outcome was “inactive”.
In the case of `CC(C)(c1cc(Cl)c(O)c(Cl)c1)c1cc(Cl)c(O)c(Cl)c1`, the AC50 is reported as 10.5 µM (active).
`COCC(=O)N(c1c(C)cccc1C)N1CCOC1=O` was tested, and the outcome was “inactive”.
With `CC(C)CCCCCCCOP(=O)(Oc1ccccc1)Oc1ccccc1` the AC50 was 5.85 µM (active).
For `C=CCN(CC=C)C(=O)C(Cl)Cl`, the outcome was “inactive”.
`c1ccc(Nc2ccc3ccccc3c2)cc1` was tested, and the AC50 was 30.1 µM (active).
`Cc1ccc(OP(=O)(Oc2ccc(C)cc2)Oc2ccc(C)cc2)cc1` (tested in a mixture with another compound) was tested, and the outcome was “inactive”.
For `O=S(=O)(c1ccccc1)c1ccccc1`, the outcome was “inactive”.
With `CC(=O)/C=C/c1ccccc1` the outcome was “inactive”.

The compounds below were run on Plasminogen activator inhibitor-1 (PAI1), SERPINE1 (gene 5054) (assay: BSK_hDFCGF_PAI1: BioMAP Diversity Plus: hDFCGF Assay for Plasminogen activator inhibitor-1 (PAI1) Biomarker Activity (AID 2283066)). Settings: primary human foreskin fibroblasts; actives raise or lower the signal.
In short: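 PAI-1 levels in human dermal foreskin fibroblasts were quantified by ELISA 24 h after dosing, with gain or loss analysed against DMSO. Overt cytotoxicity was checked by sulforhodamine B total-protein staining in parallel cultures.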
For `O=C1C(Cl)=C(Cl)C(=O)C(Cl)=C1Cl`, the AC50 was 27.1 µM (active).
With `N#CCCCCC#N` the outcome was “inactive”.
`CC(C)(c1cc(Cl)c(O)c(Cl)c1)c1cc(Cl)c(O)c(Cl)c1` was tested, and the AC50 was 6.66 µM (active).
With `COCC(=O)N(c1c(C)cccc1C)N1CCOC1=O` the outcome was “inactive”.
In the case of `CC(C)CCCCCCCOP(=O)(Oc1ccccc1)Oc1ccccc1`, the AC50 is reported as 8.46 µM (active).
In the case of `C=CCN(CC=C)C(=O)C(Cl)Cl`, the outcome is reported as “inactive”.
With `c1ccc(Nc2ccc3ccccc3c2)cc1` the AC50 was 29.3 µM (active).
With `Cc1ccc(OP(=O)(Oc2ccc(C)cc2)Oc2ccc(C)cc2)cc1` (tested in a mixture with another compound) the outcome was “inactive”.
With `O=S(=O)(c1ccccc1)c1ccccc1` the outcome was “inactive”.
`CC(=O)/C=C/c1ccccc1` was tested, and the outcome was “inactive”.

These compounds were tested on Intercellular Adhesion Molecule 1 (ICAM1), ICAM1 (gene 3383) (assay: BSK_KF3CT_ICAM1: BioMAP Diversity Plus: KF3CT Assay for Intercellular Adhesion Molecule 1 (ICAM1) Biomarker Activity (AID 2283067)). Settings: primary human keratinocytes with fibroblasts; actives raise or lower the signal.
In short: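 Cell-surface ICAM-1 was measured by ELISA 24 h after dosing primary human skin keratinocytes co-cultured with fibroblasts. Parallel SRB staining tracked overt cytotoxicity. Gain or loss of signal was fitted relative to DMSO.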
In the case of `O=C1C(Cl)=C(Cl)C(=O)C(Cl)=C1Cl`, the AC50 is reported as 20 µM (active).
With `N#CCCCCC#N` the outcome was “inactive”.
With `CC(C)(c1cc(Cl)c(O)c(Cl)c1)c1cc(Cl)c(O)c(Cl)c1` the AC50 was 7.95 µM (active).
For `COCC(=O)N(c1c(C)cccc1C)N1CCOC1=O`, the outcome was “inactive”.
With `CC(C)CCCCCCCOP(=O)(Oc1ccccc1)Oc1ccccc1` the outcome was “inactive”.
For `C=CCN(CC=C)C(=O)C(Cl)Cl`, the outcome was “inactive”.
For `c1ccc(Nc2ccc3ccccc3c2)cc1`, the AC50 was 36.6 µM (active).
`Cc1ccc(OP(=O)(Oc2ccc(C)cc2)Oc2ccc(C)cc2)cc1` (tested in a mixture with another compound) was tested, and the outcome was “inactive”.
For `O=S(=O)(c1ccccc1)c1ccccc1`, the outcome was “inactive”.
For `CC(=O)/C=C/c1ccccc1`, the outcome was “inactive”.

Each compound was assayed on Interferon-gamma inducible Protein 10 (IP10), CXCL10 (gene 3627) (assay: BSK_KF3CT_IP10: BioMAP Diversity Plus: KF3CT Assay for Interferon-gamma inducible Protein 10 (IP10) Biomarker Activity (AID 2283068)). Settings: primary human keratinocytes with fibroblasts; actives raise or lower the signal.
In short: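 ELISA read-out of IP-10 after 24 h chemical dosing of human skin primary co-culture (keratinocytes, foreskin fibroblasts). Gain or loss of signal relative to DMSO, bidirectional curve fit.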
For `O=C1C(Cl)=C(Cl)C(=O)C(Cl)=C1Cl`, the AC50 was 23.7 µM (active).
With `N#CCCCCC#N` the outcome was “inactive”.
`CC(C)(c1cc(Cl)c(O)c(Cl)c1)c1cc(Cl)c(O)c(Cl)c1` was tested, and the AC50 was 7.37 µM (active).
With `COCC(=O)N(c1c(C)cccc1C)N1CCOC1=O` the outcome was “inactive”.
In the case of `CC(C)CCCCCCCOP(=O)(Oc1ccccc1)Oc1ccccc1`, the AC50 is reported as 30.3 µM (active).
In the case of `C=CCN(CC=C)C(=O)C(Cl)Cl`, the outcome is reported as “inactive”.
`c1ccc(Nc2ccc3ccccc3c2)cc1` was tested, and the AC50 was 36.3 µM (active).
For `Cc1ccc(OP(=O)(Oc2ccc(C)cc2)Oc2ccc(C)cc2)cc1` (tested in a mixture with another compound), the outcome was “inactive”.
In the case of `O=S(=O)(c1ccccc1)c1ccccc1`, the outcome is reported as “inactive”.
For `CC(=O)/C=C/c1ccccc1`, the outcome was “inactive”.
